Reference: ChEMBL document CHEMBL2218924, “A broad activity screen in support of a chemogenomic map for kinase signalling research and drug discovery” (Biochem J, 2013)

These compounds were tested against Rho-associated protein kinase 2 (Homo sapiens) (UniProt O75116). Details: at 10 µM.
Rho-associated protein kinase 2 (Homo sapiens), sequence (O75116 whole entry, looked up): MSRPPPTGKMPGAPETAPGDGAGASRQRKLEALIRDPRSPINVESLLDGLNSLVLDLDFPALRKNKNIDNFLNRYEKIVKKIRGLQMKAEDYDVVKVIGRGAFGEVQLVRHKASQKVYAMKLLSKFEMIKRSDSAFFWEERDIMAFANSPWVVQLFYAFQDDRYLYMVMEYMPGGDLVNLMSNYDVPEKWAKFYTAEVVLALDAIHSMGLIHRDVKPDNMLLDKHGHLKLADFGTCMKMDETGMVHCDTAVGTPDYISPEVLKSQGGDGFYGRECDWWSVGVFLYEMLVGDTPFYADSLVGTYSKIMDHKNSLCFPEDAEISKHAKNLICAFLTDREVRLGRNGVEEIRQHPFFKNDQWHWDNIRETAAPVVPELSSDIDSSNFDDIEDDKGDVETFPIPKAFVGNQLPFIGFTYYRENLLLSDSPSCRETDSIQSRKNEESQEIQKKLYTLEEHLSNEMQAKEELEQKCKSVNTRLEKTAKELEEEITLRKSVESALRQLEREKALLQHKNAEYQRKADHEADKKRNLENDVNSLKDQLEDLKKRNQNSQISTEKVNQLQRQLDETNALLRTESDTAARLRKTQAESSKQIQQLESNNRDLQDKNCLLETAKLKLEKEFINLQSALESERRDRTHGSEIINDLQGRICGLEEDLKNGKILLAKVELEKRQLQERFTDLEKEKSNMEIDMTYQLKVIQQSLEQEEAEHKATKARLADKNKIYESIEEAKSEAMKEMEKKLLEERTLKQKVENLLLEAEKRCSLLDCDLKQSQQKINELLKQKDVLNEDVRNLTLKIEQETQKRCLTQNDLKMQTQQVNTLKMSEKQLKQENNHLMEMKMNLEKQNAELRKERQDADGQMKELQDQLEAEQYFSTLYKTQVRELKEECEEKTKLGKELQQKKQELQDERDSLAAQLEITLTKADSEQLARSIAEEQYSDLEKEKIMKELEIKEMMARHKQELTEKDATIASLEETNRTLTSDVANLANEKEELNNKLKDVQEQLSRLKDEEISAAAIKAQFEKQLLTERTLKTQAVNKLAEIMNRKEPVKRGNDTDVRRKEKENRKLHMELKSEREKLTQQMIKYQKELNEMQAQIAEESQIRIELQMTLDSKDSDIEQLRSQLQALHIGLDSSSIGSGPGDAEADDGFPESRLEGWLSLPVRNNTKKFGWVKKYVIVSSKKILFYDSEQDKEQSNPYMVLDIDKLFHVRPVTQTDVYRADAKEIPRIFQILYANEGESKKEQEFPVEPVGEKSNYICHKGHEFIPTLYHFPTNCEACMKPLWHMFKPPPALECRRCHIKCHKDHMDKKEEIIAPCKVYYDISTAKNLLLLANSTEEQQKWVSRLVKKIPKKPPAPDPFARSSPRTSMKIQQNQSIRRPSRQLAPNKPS

| Structure (SMILES) | residual activity [%] |
| --- | --- |
| N#C/C(=C\c1ccc(O)c(O)c1)C(=O)NCc1ccccc1 | 78 |
| O=S(=O)(c1cccc2cnccc12)N1CCCNCC1 | 4 |
| Nc1nc(Nc2ccc(S(N)(=O)=O)cc2)nn1C(=O)c1c(F)cccc1F | 3 |
| Cn1c2ccccc2c2c3c(c4c5ccccc5n(CCC#N)c4c21)CNC3=O | 31 |
| COc1ccc(COc2ccc(Cc3cnc(N)nc3N)cc2OC)cc1 | 78 |
| CC(C)N(CCC(=O)c1ccc2ccccc2c1)Cc1ccccc1 | 82 |
| O=C1Nc2ccccc2/C1=C\c1c(Cl)[nH]c2ccccc12 | 81 |
| O=c1cc(N2CCOCC2)oc2c(-c3ccccc3)cccc12 | 73 |
| O=C(c1cc2cc(O)ccc2[nH]1)c1cc2cc(O)ccc2[nH]1 | 24 |
| c1ccc(-c2cnc(Nc3ccc(OCCN4CCCC4)cc3)s2)cc1 | 81 |
| N#Cc1c(NC(=O)c2cccc3ccccc23)sc2c1CCCC2 | 99 |
| CCN1/C(=C/C(C)=O)Sc2ccc(OC)cc21 | 73 |

The compounds below were run against Proto-oncogene tyrosine-protein kinase receptor Ret (Homo sapiens) (UniProt P07949). Details: at 1 µM.
Proto-oncogene tyrosine-protein kinase receptor Ret (Homo sapiens), sequence (P07949 whole entry): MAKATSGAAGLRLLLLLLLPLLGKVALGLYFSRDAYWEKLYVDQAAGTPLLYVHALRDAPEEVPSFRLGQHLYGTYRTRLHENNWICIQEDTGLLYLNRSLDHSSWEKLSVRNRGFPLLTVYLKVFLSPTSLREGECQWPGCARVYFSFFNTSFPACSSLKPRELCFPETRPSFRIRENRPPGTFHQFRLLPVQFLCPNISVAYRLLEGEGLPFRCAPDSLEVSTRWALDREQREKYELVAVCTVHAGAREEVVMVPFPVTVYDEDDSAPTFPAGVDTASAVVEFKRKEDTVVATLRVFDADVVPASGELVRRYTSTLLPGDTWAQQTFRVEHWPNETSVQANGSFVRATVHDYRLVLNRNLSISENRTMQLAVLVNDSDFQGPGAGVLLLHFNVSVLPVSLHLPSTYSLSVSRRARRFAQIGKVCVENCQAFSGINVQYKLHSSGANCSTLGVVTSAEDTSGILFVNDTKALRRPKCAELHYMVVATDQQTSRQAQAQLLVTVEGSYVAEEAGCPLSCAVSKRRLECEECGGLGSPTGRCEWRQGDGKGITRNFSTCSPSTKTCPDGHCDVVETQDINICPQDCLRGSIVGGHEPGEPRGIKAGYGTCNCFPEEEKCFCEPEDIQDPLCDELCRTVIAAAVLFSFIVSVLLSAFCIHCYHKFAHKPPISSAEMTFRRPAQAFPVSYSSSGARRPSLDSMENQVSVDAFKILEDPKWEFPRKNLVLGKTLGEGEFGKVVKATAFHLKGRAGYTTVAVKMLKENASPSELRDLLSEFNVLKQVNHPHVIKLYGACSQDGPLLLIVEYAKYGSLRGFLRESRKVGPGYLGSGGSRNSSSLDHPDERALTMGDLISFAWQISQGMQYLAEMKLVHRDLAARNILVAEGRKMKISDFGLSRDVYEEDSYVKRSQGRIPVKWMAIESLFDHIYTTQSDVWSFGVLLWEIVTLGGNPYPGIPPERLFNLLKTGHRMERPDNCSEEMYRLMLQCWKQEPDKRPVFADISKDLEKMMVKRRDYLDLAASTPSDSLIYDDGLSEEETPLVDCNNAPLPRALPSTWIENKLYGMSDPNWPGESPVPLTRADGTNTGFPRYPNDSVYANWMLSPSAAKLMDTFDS

| Structure (SMILES) | residual activity [%] |
| --- | --- |
| O=S(=O)(c1cccc2cnccc12)N1CCCNCC1 | 53 |
| O=C(Nc1ccc(Cl)cc1)c1ccccc1NCc1ccncc1 | 53 |
| O=C1NC(=O)C(c2cn(CCCO)c3ncccc23)=C1c1cnccn1 | 82 |
| COc1ccc2c(c1)c(C1=C(c3c[nH]c4ccccc34)C(=O)NC1=O)cn2CCCN(C)C | 75 |
| CCCCc1c(-c2ccc(OC)cc2)[nH]c2nccnc12 | 45 |
| CCN(CC)CCNC(=O)c1c(C)[nH]c(/C=C2\C(=O)Nc3ccc(Cl)cc32)c1C | -1 |
| Cn1c2ccccc2c2c3c(c4c5ccccc5n(CCC#N)c4c21)CNC3=O | -1 |
| O=C1NC(=O)C(c2cn(CCCn3ccnc3)c3ccccc23)=C1Nc1ccccc1 | 102 |
| O=C1NC(=O)C(c2c[nH]c3ccccc23)=C1c1c[nH]c2ccccc12 | 79 |
| N#C/C(=C1/Nc2ccccc2S1)c1ccnc(NCCc2cccnc2)n1 | 63 |
| CN(C)S(=O)(=O)c1ccc2c(c1)/C(=C/c1cc3c([nH]1)CCCC3)C(=O)N2 | 22 |
| O=C(Nc1nc2ccccc2n1CCN1CCOCC1)c1cccc([N+](=O)[O-])c1 | 88 |
| COc1cc2c(cc1OC)-c1n[nH]c(Nc3cccc(F)c3)c1C2 | 64 |
| O=C(c1cc2cc(O)ccc2[nH]1)c1cc2cc(O)ccc2[nH]1 | 8 |
| COc1cc2nccc(Oc3ccc(NC(=O)Nc4cc(C)on4)c(Cl)c3)c2cc1OC | 0 |

The compounds below were run against Proto-oncogene tyrosine-protein kinase receptor Ret (Homo sapiens) (UniProt P07949). Details: at 10 µM.

| Structure (SMILES) | residual activity [%] |
| --- | --- |
| O=S(=O)(c1cccc2cnccc12)N1CCCNCC1 | 39 |
| O=C(Nc1ccc(Cl)cc1)c1ccccc1NCc1ccncc1 | 6 |
| O=C1NC(=O)C(c2cn(CCCO)c3ncccc23)=C1c1cnccn1 | 81 |
| COc1ccc2c(c1)c(C1=C(c3c[nH]c4ccccc34)C(=O)NC1=O)cn2CCCN(C)C | 45 |
| O=S(=O)(NCCNC/C=C/c1ccc(Br)cc1)c1cccc2cnccc12 | 82 |
| CCCCc1c(-c2ccc(OC)cc2)[nH]c2nccnc12 | 63 |
| CCN(CC)CCNC(=O)c1c(C)[nH]c(/C=C2\C(=O)Nc3ccc(Cl)cc32)c1C | -1 |
| Cn1c2ccccc2c2c3c(c4c5ccccc5n(CCC#N)c4c21)CNC3=O | 1 |
| O=C1NC(=O)C(c2cn(CCCn3ccnc3)c3ccccc23)=C1Nc1ccccc1 | 70 |
| O=C1NC(=O)C(c2c[nH]c3ccccc23)=C1c1c[nH]c2ccccc12 | 28 |
| N#C/C(=C1/Nc2ccccc2S1)c1ccnc(NCCc2cccnc2)n1 | 47 |
| CN(C)S(=O)(=O)c1ccc2c(c1)/C(=C/c1cc3c([nH]1)CCCC3)C(=O)N2 | 37 |
| O=C(Nc1nc2ccccc2n1CCN1CCOCC1)c1cccc([N+](=O)[O-])c1 | 101 |
| COc1cc2c(cc1OC)-c1n[nH]c(Nc3cccc(F)c3)c1C2 | 19 |
| O=C(c1cc2cc(O)ccc2[nH]1)c1cc2cc(O)ccc2[nH]1 | 0 |
| COc1cc2nccc(Oc3ccc(NC(=O)Nc4cc(C)on4)c(Cl)c3)c2cc1OC | -1 |
| O=c1c(-c2ccc(F)cc2)c(-c2ccncc2)[nH]n1-c1ccc(Cl)cc1 | 55 |
| c1ccc(-c2cnc(Nc3ccc(OCCN4CCCC4)cc3)s2)cc1 | 37 |

What follows are compounds tested against Macrophage-stimulating protein receptor (Homo sapiens) (UniProt Q04912). Details: at 1 µM.
Macrophage-stimulating protein receptor (Homo sapiens), sequence (Q04912 25-304 limits assumed): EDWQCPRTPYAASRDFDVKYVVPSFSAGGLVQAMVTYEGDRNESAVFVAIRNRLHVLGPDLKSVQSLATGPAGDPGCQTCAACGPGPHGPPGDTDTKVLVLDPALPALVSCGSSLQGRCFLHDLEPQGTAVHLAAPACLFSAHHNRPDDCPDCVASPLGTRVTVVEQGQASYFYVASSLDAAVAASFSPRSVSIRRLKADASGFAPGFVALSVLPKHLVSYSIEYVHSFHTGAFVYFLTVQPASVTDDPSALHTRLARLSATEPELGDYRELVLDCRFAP
Macrophage-stimulating protein receptor (Homo sapiens), sequence (Q04912 310-1400 limits assumed): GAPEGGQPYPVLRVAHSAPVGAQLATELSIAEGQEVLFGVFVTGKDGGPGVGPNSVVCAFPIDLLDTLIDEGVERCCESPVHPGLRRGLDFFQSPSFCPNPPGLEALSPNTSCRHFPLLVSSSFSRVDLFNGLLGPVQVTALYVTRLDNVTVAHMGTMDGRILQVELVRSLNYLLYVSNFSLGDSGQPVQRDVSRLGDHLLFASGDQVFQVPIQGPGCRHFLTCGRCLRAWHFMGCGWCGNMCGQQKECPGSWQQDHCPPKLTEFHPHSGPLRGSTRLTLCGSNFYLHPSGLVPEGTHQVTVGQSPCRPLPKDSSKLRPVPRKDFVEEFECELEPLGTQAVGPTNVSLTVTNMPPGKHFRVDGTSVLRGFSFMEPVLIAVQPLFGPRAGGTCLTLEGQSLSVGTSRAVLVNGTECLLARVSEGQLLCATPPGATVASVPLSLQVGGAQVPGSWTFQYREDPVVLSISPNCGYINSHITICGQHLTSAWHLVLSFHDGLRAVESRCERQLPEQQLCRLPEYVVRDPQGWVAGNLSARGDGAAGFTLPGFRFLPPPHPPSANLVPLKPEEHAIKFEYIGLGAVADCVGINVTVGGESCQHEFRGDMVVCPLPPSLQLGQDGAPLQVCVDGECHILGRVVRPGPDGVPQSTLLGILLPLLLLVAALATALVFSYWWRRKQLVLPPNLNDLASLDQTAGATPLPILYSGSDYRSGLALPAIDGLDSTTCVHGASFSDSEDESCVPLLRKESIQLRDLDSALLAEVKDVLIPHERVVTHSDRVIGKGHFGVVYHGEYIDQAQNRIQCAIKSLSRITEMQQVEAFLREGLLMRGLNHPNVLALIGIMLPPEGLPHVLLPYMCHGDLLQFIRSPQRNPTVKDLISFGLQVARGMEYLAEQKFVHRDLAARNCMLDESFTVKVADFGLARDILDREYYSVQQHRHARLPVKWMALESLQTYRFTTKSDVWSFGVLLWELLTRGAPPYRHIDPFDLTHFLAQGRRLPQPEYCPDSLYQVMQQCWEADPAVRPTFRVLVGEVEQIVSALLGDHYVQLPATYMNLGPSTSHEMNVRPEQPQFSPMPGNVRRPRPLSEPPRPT

| Structure (SMILES) | residual activity [%] |
| --- | --- |
| O=C1NC(=O)C(c2cn(CCCO)c3ncccc23)=C1c1cnccn1 | 66 |
| COc1ccc2c(c1)c(C1=C(c3c[nH]c4ccccc34)C(=O)NC1=O)cn2CCCN(C)C | 77 |
| Nc1nc(Nc2ccc(S(N)(=O)=O)cc2)nn1C(=O)c1c(F)cccc1F | 81 |
| CCCCc1c(-c2ccc(OC)cc2)[nH]c2nccnc12 | 85 |
| N#C/C(=C1/Nc2ccccc2S1)c1ccnc(NCCc2cccnc2)n1 | 84 |
| CN(C)S(=O)(=O)c1ccc2c(c1)/C(=C/c1cc3c([nH]1)CCCC3)C(=O)N2 | 64 |
| NC(=O)c1ccc(-c2nc(-c3ccc4c(c3)OCCO4)c(-c3ccccn3)[nH]2)cc1 | 94 |
| O=C1Nc2ccccc2/C1=C\c1c(Cl)[nH]c2ccccc12 | 86 |
| O=c1cc(N2CCOCC2)oc2c(-c3ccccc3)cccc12 | 64 |
| O=C(c1cc2cc(O)ccc2[nH]1)c1cc2cc(O)ccc2[nH]1 | 80 |
| COc1cc2nccc(Oc3ccc(NC(=O)Nc4cc(C)on4)c(Cl)c3)c2cc1OC | 31 |
| O=c1c(-c2ccc(F)cc2)c(-c2ccncc2)[nH]n1-c1ccc(Cl)cc1 | 78 |
| N#Cc1c(NC(=O)c2cccc3ccccc23)sc2c1CCCC2 | 74 |
